PubChem BioAssay (NCI)
About 83,000 compounds went through this panel and 20% of them were active in at least one assay; those are over-represented in the sample as a whole.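 Activity criterion: percent growth below 10, measured after cells in 96-well plates were exposed to a single compound concentration for 48 hours.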 Values without a mark were called inactive. Calls of active or inactive are those of the source.

Columns and labels:
Experiment in all cases: NCI-60 one-dose screen, 48 h (100 = growth as untreated, 0 = no growth, -100 = all killed)
Conditions in all cases: 10 µM unless noted
RPMI-8226 leukemia = test system: RPMI-8226 leukemia
OVCAR-8 ovarian = test system: OVCAR-8 ovarian
OVCAR-5 ovarian = test system: OVCAR-5 ovarian
OVCAR-4 ovarian = test system: OVCAR-4 ovarian
SK-OV-3 ovarian = test system: SK-OV-3 ovarian
IGROV1 ovarian = test system: IGROV1 ovarian
OVCAR-3 ovarian = test system: OVCAR-3 ovarian
HS 578T breast = test system: HS 578T breast
NCI/ADR-RES ovarian = test system: NCI/ADR-RES ovarian
T-47D breast = test system: T-47D breast
MDA-MB-435 melanoma = test system: MDA-MB-435 melanoma
SW-620 colon = test system: SW-620 colon
MCF7 breast = test system: MCF7 breast
HCT-116 colon = test system: HCT-116 colon
HCC-2998 colon = test system: HCC-2998 colon
KM12 colon = test system: KM12 colon
BT-549 breast = test system: BT-549 breast

Row | SMILES | growth (RPMI-8226 leukemia) | growth (OVCAR-8 ovarian) | growth (OVCAR-5 ovarian) | growth (OVCAR-4 ovarian) | growth (SK-OV-3 ovarian) | growth (IGROV1 ovarian) | growth (OVCAR-3 ovarian) | growth (HS 578T breast) | growth (NCI/ADR-RES ovarian) | growth (T-47D breast) | growth (MDA-MB-435 melanoma) | growth (SW-620 colon) | growth (MCF7 breast) | growth (HCT-116 colon) | growth (HCC-2998 colon) | growth (KM12 colon) | growth (BT-549 breast)
1 | C=C1CC[C@H](C(C)C)[C@@H]2[C@H]1[C@H]1CC(=C)[C@@H](O)CC[C@@](C)(O)[C@@H]2O1 | 93.3% | 99.4% | 79.5% | 98.5% | 109% | 107% | 101% | 92.4% | 85.9% | 97.1% | 96.8% | 96.7% | 97% | 86.2% | 77.9% | 96.3% | 
2 | CNc1nc2c(s1)C(c1cc(F)ccc1F)CC(=O)N2 (stereo not given) | 87.3% | 91.3% | 89.7% | 83.2% | 71.9% | 73.7% | 55.6% | 70% | 71.7% | 63.6% | -51.6% (active) | 30.9% | 36.5% | 53.5% | 88.1% | 52.9% | 
3 | CNc1ccc(Nc2cccc(C)c2)c2c1C(=O)c1ccccc1C2=O | 74.3% | 99.6% | 91.4% | 81.6% | 86.4% | 11.2% | 110% | 101% | 98.8% | 40.9% | 135% | 85.4% |  | 92.4% | 88.5% | 48.4% | 110%
4 | Brc1c[n+](Cc2ccc3ccccc3c2)cn1Cc1ccc2ccccc2c1 | -46.3% (active) | 8.2% (active) | 46.8% | -13.2% (active) | 34.9% | -51% (active) | -4.19% (active) | -7.66% (active) | 97.5% | 6.91% (active) | -32.1% (active) | 37.7% |  | 17% | -28.5% (active) | -73.5% (active) | -12.1% (active)
5 | O=C(Cc1ccc(F)c(Cl)c1)Nc1cc(C2(C(F)(F)F)CC2)nn1Cc1ccccc1 | 75.8% | 25.3% | 91.4% | 75% | -13.1% (active) | 62.2% | 63.4% | 26.2% | 56.9% | 64.9% | 87.8% | 82.7% | 81% | 60.4% | 104% | 85.5% | 
6 | O=C(CCCCCCSc1nc(-c2ccccc2)cc(-c2ccccc2)n1)NO | 7.64% (active) | 27.6% | 38.9% | 59.1% | 47.8% | 36.9% |  | 43.1% | 0.776% (active) | -11.1% (active) | 17.3% | 8.47% (active) | 16.1% | 11.6% | 63.4% | 50.7% | 30.9%
7 | O=C(N=c1oc2ccccc2cc1-c1cc2ccccc2[nH]1)Nc1ccc(Cl)cc1 | 88.3% | 99.7% | 101% | 91.9% | 89.4% | 59.7% | 103% | 96.5% | 98.7% | 91.1% | 104% | 95.5% | 83.5% | 89.2% | 99.7% | 99.2% | 90.7%
8 | COc1ccc2c(c1OC)C(=O)O[C@H]2[C@H]1c2c(cc3c(c2OC)OCO3)CCN1C | 107% | 95.8% | 96.2% | 105% | 111% | 102% | 124% | 96.5% | 84.7% | 109% | 54.1% | 92.1% | 93.9% | 92.6% | 96.6% |  | 
9 | CCCSc1nc2ccc(C)cc2cc1/C=[N+](\[O-])c1ccccc1 | 17.1% | 12.4% | 74.3% | 55% | 75.1% | 44.4% | -12% (active) | 48.6% | 7.89% (active) | 56.6% | -24.1% (active) | 22.7% | 21.8% | 9.07% (active) | 98.2% | 25% | 42.1%
10 | CN1CCN(c2ccc(-c3cnc4c(-c5csc6ccccc56)cnn4c3)cc2)CC1 | -16.7% (active) | -29% (active) | 7.38% (active) | 11.9% | 81.1% | 5.7% (active) | -68.6% (active) | -28.4% (active) | -20.8% (active) | -7.17% (active) | -46.1% (active) | -5.95% (active) | -22.5% (active) | -23.8% (active) | 24.8% |  | 
11 | COc1ccc(C2=Nn3c(nnc3-c3cc(Cl)cc(Cl)c3Cl)SC2)cc1 | 1.17% (active) | 19.5% | 6.36% (active) | 30.8% |  | -11% (active) | -24.6% (active) | 11.7% | -20.8% (active) | 68.6% | -46.7% (active) | 20.2% | 7.11% (active) | -27% (active) | -57.9% (active) | 6.48% (active) | -31.2% (active)
12 | COc1cccc(OC)c1C(=O)N[C@@H]1C(=O)N2[C@@H]1SC(C)(C)[C@@H]2C(=O)O | 102% | 107% |  | 104% | 99.5% | 99.6% | 119% | 114% | 101% | 98.3% | 105% | 107% | 98% | 97.9% | 105% | 107% | 95.4%
13 | S=c1nc(-c2ccccc2)oc(=NC2CCCCC2)n1C1CCCCC1 | -8.22% (active) | 32.2% |  | 33.9% | 87.7% | -25.9% (active) | 11.8% | 43.1% | 32.5% | 35.4% | 67.9% | 5.42% (active) | 12.7% | 18.5% | 73.7% |  | 82.4%
14 | CC(=O)CC(c1cccs1)c1c(-c2ccccc2)[nH]c2ccccc12 (stereo not given) | 78% | 92.5% |  | 82.6% | 90.1% | 83.3% | 86.4% | 82.1% | 69% | 84.6% | 98% | 90.4% | 92.2% | 89.9% | 97.8% | 94.3% | 105%
15 | COc1ccc(-c2ncnc3c2ncn3CC#CCCl)cc1 | 34.7% | 65.3% |  | 51.1% | 85.8% | 46.2% | 53.4% | 107% | 56.2% | 53.1% | 40.2% | 48.9% |  | 52.5% | 84.8% | 72.6% | 50.1%
16 | COc1ccc(/C=C/c2c(C(=O)/C=C/c3ccc(C(F)(F)F)cc3)c(C)nc3ccccc23)cc1 | -25.7% (active) | 9.68% (active) | -33.6% (active) | -6.41% (active) | 27.3% | -57.2% (active) |  | 1.9% (active) | 2.01% (active) | -13.3% (active) | -56.5% (active) | -42.3% (active) | 1.41% (active) | -67.8% (active) | -77% (active) | -67.6% (active) | -14.2% (active)
17 | CN(C)c1ccc2nc3ccc(=[N+](C)C)c([N+](=O)[O-])c-3sc2c1 | 21.5% | 12.7% |  | 0.851% (active) |  | 20% | -12.5% (active) | 37% | 7.62% (active) | 10.3% | 41.9% | 24.4% | 7.94% (active) | 20.7% | 42.7% | 34.6% | 40.5%
18 | C[C@H]1[C@H]2[C@H]3CC[C@@H]4[C@@]5(C)CC[C@H](O)C(C)(C)[C@@H]5CC[C@@]4(C)[C@]3(C)CC[C@]23CO[C@]1(C)[C@@H](C(=O)/C=C\c1cccnc1)C3 | 9.55% (active) | 35.1% | 121% | 49% |  | 80.6% | 46.7% | 82% | 78.9% | 30.2% | 34.5% | 32.3% | 23.7% | 14.4% | 69.9% | 54.4% | 57.2%
